Bioassay records: PubChem BioAssay, National Center for Advancing Translational Sciences (NCATS)
Sampled rows, rich in hits. Any-hit rate of the full collection: about 10%.
FLuc inh – inhibitors of firefly (Photinus pyralis) luciferase | P08659 | purified P. pyralis luciferase, luminescence, biochemical | Potency, µM (doses to about 115 µM), most hits filed as inhibitors | 76,000 compounds, 2.5% hits | AID 1347043; also: nearly all actives have a fitted effect of over 65% in size
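Biochemical qHTS: compound (6-point titration) added to 10uM D-luciferin plus 10uM ATP in Tris acetate pH 7.5 buffer with Mg, Tween-20 and BSA, then purified enzyme at 10nM; light output imaged.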
GPT2 inh – inhibitors of human GPT2 alanine aminotransferase; Q8TD30; Recombinant GPT2, coupled pyruvate oxidase/HRP Amplex Red fluorescence; Potency, µM (series often up to 57.7 µM), for the others: top-dose activity change, negative = inhibition, most hits filed as inhibitors; 100,000 compounds, 0.25% hits; also: nearly all actives have a fitted effect of over 60% in size
Target sequence (Q8TD30 whole entry, looked up): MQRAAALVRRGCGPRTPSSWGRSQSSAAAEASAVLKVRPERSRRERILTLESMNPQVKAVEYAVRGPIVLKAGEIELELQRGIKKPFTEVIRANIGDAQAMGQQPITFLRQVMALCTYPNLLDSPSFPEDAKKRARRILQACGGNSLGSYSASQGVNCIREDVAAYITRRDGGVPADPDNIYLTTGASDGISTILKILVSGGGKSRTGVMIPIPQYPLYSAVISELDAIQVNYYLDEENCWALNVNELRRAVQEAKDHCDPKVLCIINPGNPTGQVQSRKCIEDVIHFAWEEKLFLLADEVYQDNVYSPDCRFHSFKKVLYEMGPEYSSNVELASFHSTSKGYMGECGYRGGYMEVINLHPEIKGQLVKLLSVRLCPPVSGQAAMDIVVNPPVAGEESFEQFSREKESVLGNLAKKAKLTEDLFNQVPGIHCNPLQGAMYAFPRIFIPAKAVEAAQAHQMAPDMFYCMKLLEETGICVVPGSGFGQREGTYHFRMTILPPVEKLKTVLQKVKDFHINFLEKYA
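Recombinant GPT2 (10ng/uL) with 250uM a-KG and 2mM L-alanine, 30 min at room temperature, in HEPES pH 7.5 buffer. Pyruvate detected by pyruvate oxidase/HRP/Amplex Red fluorescence after 30 min in the dark; AOA (50uM) as positive control.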
hNpr1 antagonist – human Npr1 receptor antagonism; 76,000 compounds, 1.6% hits; P16066; HEK293 hNpr1 GloSensor cGMP, ANP-stimulated luminescence; Potency, µM (doses to about 46.3 µM), for inactives: at the top dose activity change, negative = inhibition, most hits filed as inhibitors; AID 1347048; calls by dose curve; also: nearly all actives have a fitted effect of over 60% in size
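Compound pre-incubated 30 min at room temperature on GloSensor-loaded HEK293 cells stably carrying hNpr1 and the pGS-40F cGMP biosensor. Stimulation uses hNppA at 0.1 nM final; luminescence is taken at baseline and 20 min post-agonist.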
NIH3T3 tox – cytotoxic compounds in NIH 3T3 cells. NIH 3T3 viability, CellTiter-Glo ATP luminescence, 48-72 h. Potency, µM (titrated, usually from 96.7 µM), for the others: top-dose activity change, negative = cytotoxicity, actives largely listed as inhibitors. 94,000 compounds, 4.3% hits. AID 1345082; also: nearly all actives have a fitted effect of over 55% in size
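First NIH 3T3 cells are plated at 400 cells/well; next compound is pinned in; then plates incubate 48 or 72 hr at 37 °C; finally CellTiter-Glo is added and luminescence read after 10 min.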
HEK cytotox – HEK 293 cell cytotoxicity; HEK 293 viability, ATP luminescence (CellTiter-Glo), 48-72 h; 94,000 compounds, 6.6% hits; AID 1345083; Potency, µM (top dose mostly 115 µM), without a hit: at the highest dose activity change, negative = cytotoxicity, actives largely listed as inhibitors; also: nearly all actives have a fitted effect of over 60% in size
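Read-out: CellTiter-Glo ATP luminescence. Cells: HEK 293, 250 cells/well. Exposure: 48 or 72 hr, 37 degree Celsius.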
Starred values were filed as active, the others as inactive; [ ] = another dose, or the depositor's remark. Unless noted, calls follow the shape of the dose curve; as a rule, active = well fitted curve in the direction sought with a large enough effect; inconclusive = small, poorly fitted or top-dose-only effect, or another doubt; inactive = no such curve, though single readings can be large; an effect the other way counts as inactive or inconclusive. % is scaled to controls: 0 for no effect and ±100 for the full control effect; potency is read from the fitted curve at half-maximal effect.

Results for Cc1ncsc1C(=O)N1CCC2(CC1)OC(=O)N(Cc1ccccc1)C2(C)c1cccnc1 (centres undefined) ?
FLuc inh: inactive; GPT2 inh: inactive; hNpr1 antagonist: 4%; NIH3T3 tox: 22µM*; HEK cytotox: inactive

Results for Cc1cccc(-n2nc(C)c(CCC(=O)N(C)C(C)C)c2Oc2ccc(F)cc2F)c1 ?
FLuc inh: inactive; GPT2 inh: inactive; hNpr1 antagonist: inconclusive; NIH3T3 tox: 40µM*; HEK cytotox: inconclusive

Results for CN(Cc1ccccc1)C(=O)c1ccnc(-c2nnc3ccc(Nc4ccccc4)nn23)c1 ?
FLuc inh: inactive; GPT2 inh: -11%[88.5 µM]; hNpr1 antagonist: inconclusive; NIH3T3 tox: inconclusive; HEK cytotox: 20µM*

How did COc1cccc(-c2cccc(C(=O)N3CCCC3C(=O)NCc3ccc(Cl)cc3)c2)c1 (centres undefined) do in these assays?
GPT2 inh: -61%; NIH3T3 tox: inconclusive; HEK cytotox: inconclusive

What do the screens show for `O=C1CN(Cc2cccc(-c3ccsc3)c2)CCN1c1cc(Cl)ncn1`?
FLuc inh: inactive; GPT2 inh: -3%; hNpr1 antagonist: -12%; NIH3T3 tox: inconclusive; HEK cytotox: 79µM*

Results for CN(Cc1ccc(C#N)cc1)Cc1cccc2cnccc12 ?
FLuc inh: inactive; GPT2 inh: 0%; hNpr1 antagonist: -23%; NIH3T3 tox: inconclusive; HEK cytotox: inconclusive

How did O=C(C1CC1)N1CCOc2ccc(CN3CCc4ccccc4C3)cc2C1 do in these assays?
FLuc inh: inactive; GPT2 inh: inactive; hNpr1 antagonist: inconclusive; NIH3T3 tox: -17%; HEK cytotox: 40µM*

What do the screens show for `CCN(Cc1ccc(C)o1)C(=O)c1ccc2nc(-c3ccc(F)cc3)cn2c1`?
FLuc inh: 40µM*; GPT2 inh: inconclusive; hNpr1 antagonist: -15%; NIH3T3 tox: inconclusive; HEK cytotox: inconclusive

What do the screens show for `COc1ccccc1Cn1c(=O)c(C(=O)N2CCC(c3ccccc3)CC2)nc2cccnc21`?
GPT2 inh: 4%; NIH3T3 tox: inconclusive; HEK cytotox: inconclusive

Results for COc1ccc(-n2c(=O)c3c(n2Cc2ccccc2)CN(C(=O)COc2ccccc2)CC3)cc1 ?
FLuc inh: inactive; GPT2 inh: inactive; hNpr1 antagonist: -3%; NIH3T3 tox: 40µM*; HEK cytotox: -7%

Results for Cc1sc2cc(C(=O)NCC3CC3)[nH]c2c1CN1CCCCC1 ?
FLuc inh: inactive; GPT2 inh: inactive; hNpr1 antagonist: -11%; NIH3T3 tox: inconclusive; HEK cytotox: inconclusive

What do the screens show for `CN(C)Cc1cccc(-c2cc3c(ccn3Cc3cccnc3)c(C3=CCOCC3)n2)c1`?
FLuc inh: inactive; GPT2 inh: inactive; hNpr1 antagonist: 0%[70.6 µM]; NIH3T3 tox: inconclusive; HEK cytotox: 35µM*

Results for O=C(NCCc1ccccc1)c1nc2sccn2c1-c1ccc(C(F)(F)F)cc1 ?
GPT2 inh: inactive; NIH3T3 tox: 14µM*; HEK cytotox: inconclusive

What do the screens show for `O=C(CN1C(=O)COc2ccc(C(=O)COc3ccc(Cl)cc3F)cc21)NC1CCCCC1`?
FLuc inh: inactive; GPT2 inh: 5%; hNpr1 antagonist: 3%; NIH3T3 tox: inconclusive; HEK cytotox: 28µM*

How did COc1cc(F)ccc1-c1cnc2n[nH]c(-c3ccc4c(c3)OCO4)c2n1 do in these assays?
FLuc inh: inactive; GPT2 inh: -6%[88.5 µM]; hNpr1 antagonist: -26%[70.6 µM]; NIH3T3 tox: 25µM*; HEK cytotox: inconclusive

What do the screens show for `COc1ccc(CCNC(=O)c2cn3cc(-c4ccccc4)sc3n2)cc1`?
GPT2 inh: inactive; NIH3T3 tox: -18%; HEK cytotox: -24%

What do the screens show for `CCS[C@H]1CCN2C(=O)c3cc(-c4ccc(F)cc4F)ccc3NC(=O)[C@H]12`?
FLuc inh: inactive; GPT2 inh: -4%[88.5 µM]; hNpr1 antagonist: inconclusive; NIH3T3 tox: inconclusive; HEK cytotox: 56µM*

What do the screens show for `CN(Cc1cccnc1)c1nc2c(c(=O)[nH]1)CCN(Cc1ccc(C(F)(F)F)cc1)CC2`?
FLuc inh: inactive; GPT2 inh: inactive; hNpr1 antagonist: -17%; NIH3T3 tox: inconclusive; HEK cytotox: 32µM*

How did COCCOCC(=O)NCC12CCC=C1N(C)C(=O)CC2 (centres undefined) do in these assays?
GPT2 inh: inactive; NIH3T3 tox: -20%; HEK cytotox: 1%

What do the screens show for `O=C(c1ccccc1F)N1CCN(C(=O)c2nc3cccnc3n(C3CC3)c2=O)CC1`?
GPT2 inh: inactive; NIH3T3 tox: -20%; HEK cytotox: -7%

What do the screens show for `C=CCOc1c(OC)ccc2c1CN(CC1CC1)C(=O)CCN2C[C@@H](O)COCc1ccccc1`?
NIH3T3 tox: inconclusive; HEK cytotox: 45µM*

How did CN1Cc2ccc(NCc3ccccc3)nc2C(C)(C(=O)NCCOc2ccccc2)C1 (centres undefined) do in these assays?
FLuc inh: 63µM*; GPT2 inh: -26%[88.5 µM]; hNpr1 antagonist: inconclusive; NIH3T3 tox: inconclusive; HEK cytotox: inconclusive

Results for O=C1c2c(nc(COc3ccc4c(c3)OCO4)n2Cc2ccccc2)NCCN1Cc1cccc(Cl)c1 ?
FLuc inh: inactive; GPT2 inh: -1%; hNpr1 antagonist: inconclusive; NIH3T3 tox: 22µM*; HEK cytotox: 32µM*

How did CN(c1ccccc1)c1ccc2c(n1)CN(Cc1ccc(F)cc1)C(=O)CO2 do in these assays?
FLuc inh: 50µM*; GPT2 inh: -9%[88.5 µM]; hNpr1 antagonist: inconclusive; NIH3T3 tox: 89µM*; HEK cytotox: inconclusive

How did COCCNc1ncc(-c2ccc(OC)cc2)c2c1OCC2 do in these assays?
FLuc inh: 45µM*; GPT2 inh: -1%[88.5 µM]; hNpr1 antagonist: 5%[70.6 µM]; NIH3T3 tox: inconclusive; HEK cytotox: inconclusive

Results for Cc1ccc(-c2c(C(=O)Nc3ccc(F)cc3)nc3sccn23)cc1 ?
GPT2 inh: 1%; NIH3T3 tox: inconclusive; HEK cytotox: inconclusive

Results for O=C(C[C@@H]1CCNC[C@@H]1Cc1cc(CN2CCOCC2)on1)N1CCN(c2ccccc2)CC1 ?
FLuc inh: inactive; GPT2 inh: -23%; hNpr1 antagonist: -9%; NIH3T3 tox: -5%; HEK cytotox: 0%

How did COCCOc1ccc2c(n1)CCN(C(=O)C1(c3ccc(OC)cc3)CC1)C2 do in these assays?
FLuc inh: inactive; GPT2 inh: -8%; hNpr1 antagonist: -1%; NIH3T3 tox: -17%; HEK cytotox: inconclusive
